Source: PubChem
Rows were chosen to be rich in hits. Some 0.69% of all compounds tested hit in one or more screens of this group.
E coli growth-1 – reduces bacterial viability in AddAB counter-screen. inhibition, % at 11.9 µM. E. coli V3065 growth, OD600 absorbance, 18 h. actives 0.27% (n = 330,000). AID 449728;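 active means inhibition above the campaign's mean inhibition across all tested compounds plus 3 SD, cut at about 9.9% in these data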;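 further: uninfected addAB+ strain grown without phage in ampicillin broth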
E coli growth-2 – blocks Escherichia coli growth. OD600, 23 h; hits give low values. OD600 absorbance (no concentration beside the values). actives 0.21% (n = 330,000);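 active means OD600 absorbance below the run mean of sample wells minus 3.6 SD, in any replicate, cut at about 0.56 in these data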
Tat transport – blocks Tat-dependent protein export in E. coli; E. coli MC4100 TorA-mCherry Tat export, fluorescence; inhibition, % at 10 µM; actives 0.036% (n = 340,000); AID 488895;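 active means mean replicate inhibition at least 50% and at least half of replicates individually reaching 50%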;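 further: exported cargo escapes ClpAP degradation while cytoplasmic cargo is degraded and loses fluorescence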
AddAB inh – less growth of phage-infected E. coli with AddAB. E. coli expressing H. pylori AddAB, absorbance growth. inhibition, % at 11.9 µM. actives 0.29% (n = 330,000). AID 435030; in the data active means inhibition above about 12%
phage Ecoli inh – E. coli growth loss with phage present | growth absorbance | inhibition, % at 11.9 µM | actives 0.26% (n = 360,000); in the data active means inhibition above about 11%
PfHsp90 set2 – growth inhibition of yeast expressing Plasmodium Hsp90. S. cerevisiae expressing PfHsp90, BacTiter-Glo ATP, 48 h; yeast lacking PDR1 and PDR3 efflux regulators. actives 0.32% (n = 310,000). inhibition, % at 9.4 µM;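 active means every replicate shows inhibition above about 80%, whatever the replicate mean, limit read from the data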
RecBCD conf – confirmation: growth loss of phage-infected RecBCD+ E. coli (RecBCD inhibitor screen). shares compounds with phage Ecoli inh. E. coli V66 + T4 2- phage, growth OD. inhibition, % at 11.9 µM. actives 45% (n = 890). AID 651982;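 active means mean inhibition over triplicates exceeding the hit threshold derived in the original primary screen, cut at about 11% in these data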
Ecoli viability – inhibits E. coli viability, flagging RecBCD hits as nonselective. shares compounds with phage Ecoli inh. AID 651983. inhibition, % at 11.9 µM. absorbance (OD) growth. actives 29% (n = 890); in the data active means inhibition above about 20%;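 further: E. coli strain V66 grown with compound alone and no phage infection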
AddAB phage OD – growth loss of phage-infected AddAB E. coli, RecBCD counter-screen | inhibition, % at 11.9 µM | E. coli expressing H. pylori AddAB + T4 phage, OD growth; gene 2 mutant T4, recBCD-deleted host | actives 45% (n = 890) | AID 651984 | shares compounds with phage Ecoli inh;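 active means mean inhibition above the solvent-only control wells' mean plus 3 SD, cut at about 22% in these data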;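 further: higher means less bacterial growth from phage killing when AddAB is blocked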
A number is an active result.

Screening Cc1ccc(C=NNC(=O)c2cc(C3CC3)nc3ccccc23)o1 returned E coli growth-2 inactive.
For Fc1ccc(CNC(=S)Nc2ccc(Cl)cc2)cc1 the results were E coli growth-1 inactive, E coli growth-2 inactive, Tat transport inactive, AddAB inh inactive, phage Ecoli inh 12, PfHsp90 set2 inactive, RecBCD conf inactive, Ecoli viability inactive and AddAB phage OD inactive.
Screening Cc1nnc(NCc2cccc(Cl)c2)c2ccccc12 returned E coli growth-1 inactive, E coli growth-2 inactive, Tat transport inactive, AddAB inh inactive, phage Ecoli inh inactive and PfHsp90 set2 inactive.
`C(=Cc1ccccc1)CN1CCN(C(c2ccccc2)c2ccccc2)CC1` gave E coli growth-2 inactive.
`COc1ccc(CN(CC(O)COCc2ccccc2)S(=O)(=O)c2ccccc2Br)cc1OC` (configuration not stated) gave E coli growth-1 inactive, E coli growth-2 inactive, Tat transport inactive, AddAB inh inactive, phage Ecoli inh inactive and PfHsp90 set2 inactive.
COc1ccccc1NC(=S)NC(NC(=O)c1ccco1)C(Cl)(Cl)Cl (configuration not stated) was read as E coli growth-1 inactive, E coli growth-2 inactive, Tat transport inactive, AddAB inh inactive, phage Ecoli inh 11, PfHsp90 set2 inactive, RecBCD conf inactive, Ecoli viability inactive and AddAB phage OD inactive.
Screening COc1ccccc1C=NNC(=O)c1ccc(C)nc1 returned E coli growth-2 inactive.
COC(=O)c1ccc(NC(=O)Nc2ccc(F)c(Cl)c2)cc1 was read as E coli growth-1 10, E coli growth-2 inactive, Tat transport inactive, AddAB inh inactive, phage Ecoli inh 12, PfHsp90 set2 inactive, RecBCD conf inactive, Ecoli viability inactive and AddAB phage OD inactive.
`COc1cccc(-c2cnc(C(O)c3cc(Cl)cc(Cl)c3)[nH]2)c1` (configuration not stated) gave phage Ecoli inh 12, RecBCD conf 11, Ecoli viability inactive and AddAB phage OD inactive.
Screening Cc1ccc(NC(=O)NNC(=O)c2cc3ccccc3cc2O)c(C)c1 returned E coli growth-1 10, E coli growth-2 inactive, Tat transport inactive, AddAB inh inactive, phage Ecoli inh 12, PfHsp90 set2 inactive, RecBCD conf inactive, Ecoli viability inactive and AddAB phage OD inactive.
For CCN(CC)S(=O)(=O)c1ccc(NN=Cc2ccc(O)cc2O)nc1 the results were E coli growth-2 inactive.
For Cc1cc(N/N=C/c2ccc(N(C)C)cc2)c2ccccc2n1 the results were E coli growth-1 inactive, Tat transport inactive, AddAB inh inactive, phage Ecoli inh 12, PfHsp90 set2 inactive, RecBCD conf inactive, Ecoli viability inactive and AddAB phage OD inactive.
Screening O=C1c2ccccc2C2=Nc3ccccc3SC(c3cccc(F)c3)C12 (configuration not stated) returned E coli growth-1 12, E coli growth-2 inactive, Tat transport inactive, AddAB inh inactive, phage Ecoli inh 16, PfHsp90 set2 inactive, RecBCD conf 12, Ecoli viability inactive and AddAB phage OD 26.
`COc1ccc(CSCC(=O)NN=Cc2ccccc2O)cc1` gave E coli growth-2 inactive.
`CC(=NNC(=O)c1ccccc1C)c1ccc(NC(=O)c2cccs2)cc1` gave E coli growth-2 inactive.
OC(c1cccc(Cl)c1)c1ncc(-c2ccc3ccccc3c2)[nH]1 (configuration not stated) was read as phage Ecoli inh 15, RecBCD conf 12, Ecoli viability inactive and AddAB phage OD inactive.
